Screens as filed in PubChem BioAssay.
Many of the other results were omitted from the sample, so hits are more common in it than they were.
Tgondii IFNg – blocks Toxoplasma gondii growth in the presence of IFN-gamma; AID 1259416; activity change, negative = inhibition, % (concentration not given with the values); Toxoplasma gondii growth in IFN-gamma-treated host cells; stronger effect = lower value; 3.8% of 69,000 active; in the data active = activity change below about -70%, passing the limit was not always enough;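 also: host cells are HeLa cells infected with Toxoplasma gondii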
Numbers without * were called inactive; ! = a repeat was not active.

What do the screens show for `O=C(O)c1nccnc1C(=O)NCc1csc2ccc(Cl)cc12`?
Tgondii IFNg: 13.2

How did Cc1ccccc1-n1c(CCc2ccccc2O)n[nH]c1=O do in these assays?
Tgondii IFNg: 3.6

Results for COc1nc2ccccc2cc1-c1cncc(C(N)=O)c1 ?
Tgondii IFNg: 45.2

What do the screens show for `O=C(c1cc(-n2cccc2)ccc1O)N1CCCC(Cn2ccnc2)C1` (stereo not given)?
Tgondii IFNg: -3.9

Results for O=C(Nn1c(-c2ccccc2)nc2ccccc2c1=O)c1ccncc1 ?
Tgondii IFNg: -3.5

How did Cc1ccc(-c2nc(Cn3nnc(C(=O)NCCc4ccccc4)c3C)c(C)o2)cc1 do in these assays?
Tgondii IFNg: -49.2

How did C=CC(=O)N1CCO[C@H]2[C@H]1CC[C@H]2OCc1csc(C)n1 do in these assays?
Tgondii IFNg: 5.5

Results for Cn1nc(CN2CCCC2=O)c2c1CN(C(=O)CO)C2 ?
Tgondii IFNg: 21.6

What do the screens show for `Cc1oc2c(c1C(=O)Nc1cccc(OCCN3CCOCC3)c1)CCCC2`?
Tgondii IFNg: 39.9

Results for CCc1cn[nH]c1C1CCCN(Cc2cn[nH]c2C(=O)O)C1 (stereo not given) ?
Tgondii IFNg: 4.6

Results for FC(F)(F)c1cc(C(F)(F)F)[nH]n1 ?
Tgondii IFNg: -18.8

Results for Cc1c(-c2ccc(O)cc2)n(Cc2ccc(OCCN3CCCCCC3)cc2)c2ccc(O)cc12 ?
Tgondii IFNg: -76.1*

What do the screens show for `Cc1nccn1CC1(O)CCN(C(=O)CN(C2CCCCC2)S(C)(=O)=O)CC1`?
Tgondii IFNg: 1.5

What do the screens show for `COc1ccc(-c2ccc3ncc4c(c3c2)n(-c2ccc(N3CCNCC3)c(C(F)(F)F)c2)c(=O)n4C)cn1`?
Tgondii IFNg: -89.7*

What do the screens show for `COc1cccc(C(=O)N2CCC(C(=O)Nc3cccc(Cn4cccn4)c3)C2)c1` (stereo not given)?
Tgondii IFNg: -7.0

How did CCCc1nc(CNC2CCN(C(=O)c3ccccc3)CC2)cs1 do in these assays?
Tgondii IFNg: 65.5

How did Cc1ccccc1-c1ccc([C@H]2[C@H](CO)N3CCCCN(S(=O)(=O)Cc4ccccc4)C[C@@H]23)cc1 do in these assays?
Tgondii IFNg: -47.4

How did CN(Cc1cc2n(n1)CCNC2)Cc1nc(-c2ccccc2)cs1 do in these assays?
Tgondii IFNg: 0.6

What do the screens show for `COc1ccc(-c2cc(C(=O)Nc3nc4c(s3)CN(C)CC4)[nH]n2)cc1`?
Tgondii IFNg: 2.9

What do the screens show for `CC(=O)c1ccc(OCC(O)CN2CCN(C(c3ccccc3)c3ccccc3)CC2)cc1` (stereo not given)?
Tgondii IFNg: -61.2

How did Cc1nc(N2CCCC2)nc2c1CCN(c1ncccn1)CC2 do in these assays?
Tgondii IFNg: 352.9

How did Cc1cnn(Cc2nc(-c3ccc(NC(=O)COc4ccccc4)cc3)oc2C)c1 do in these assays?
Tgondii IFNg: -37.5

What do the screens show for `CCN1C(=O)CCc2cc(NC(=O)C3CCCC3)ccc21`?
Tgondii IFNg: -8.5

Results for O=C(Cn1ncc2c(N3CCN(c4ccccc4)CC3)ncnc21)Nc1cc(F)ccc1F ?
Tgondii IFNg: 47.3

How did COc1ccc(-c2ccc(Nc3ccc(C(=O)N4CCCCCC4)cc3)nn2)cc1 do in these assays?
Tgondii IFNg: -83.6*

How did COCCN1C2(CCN(C(=O)NC3CCCC3)C2)c2ccccc2S1(=O)=O (stereo not given) do in these assays?
Tgondii IFNg: -4.3

How did Cc1ccc(-c2nc(Cn3nnc(C(=O)Nc4ccccc4)c3C)c(C)o2)cc1 do in these assays?
Tgondii IFNg: 0.6

How did CCn1cc(Cn2ccnc2-c2ccc(Oc3ncccn3)cc2)cn1 do in these assays?
Tgondii IFNg: 2.5

Results for Cc1ccc(-c2nnc(SCc3cc(=O)[nH]c4ccccc34)n2-c2ccccc2)cc1 ?
Tgondii IFNg: -26.5

What do the screens show for `Fc1ccc(CN2CCO[C@H]3[C@H]2CC[C@H]3OCCCn2cccn2)cc1`?
Tgondii IFNg: -94.2*

How did O=C1CCCN1Cc1nnc2n1CCN(C(=O)c1ccoc1)C2 do in these assays?
Tgondii IFNg: 4.7

What do the screens show for `C=C1c2cccc(O)c2C(=O)C2C(=O)[C@]3(O)C(=O)C(C(N)=O)C(=O)[C@@H](N(C)C)[C@@H]3[C@@H](O)[C@H]12` (stereo not given in full)?
Tgondii IFNg: -72.1*!

How did COc1cc(-c2coc3cc(OCc4ccccc4)c(OC)c(O)c3c2=O)cc(OCc2ccccc2)c1OC do in these assays?
Tgondii IFNg: -79.1*

Results for COc1ccc(O)c(-c2nc3c(C(C)(C)C)cc(C(C)(C)C)c(O)c3o2)c1 ?
Tgondii IFNg: -119.4*

Results for O=C(CN1CCN(S(=O)(=O)N2CCCC2)CC1)NCC1COc2ccccc2O1 (stereo not given) ?
Tgondii IFNg: 6.8

Results for COc1ccccc1CNc1nc(-c2nnc(-c3ccc(C)cc3)o2)nc2ccccc12 ?
Tgondii IFNg: 300.8

What do the screens show for `COc1ccccc1CC(=O)N1CCCC1c1cc2nc(C)cc(C(F)(F)F)n2n1` (stereo not given)?
Tgondii IFNg: -20.9

What do the screens show for `CCc1n[nH]c2c1CN(c1nc(-c3cccnc3)nc3c1cnn3C)CC2`?
Tgondii IFNg: -35.0

What do the screens show for `COCCn1nnnc1C(c1cccs1)N1CCN(c2cc(C)ccc2C)CC1` (stereo not given)?
Tgondii IFNg: -95.0*

How did CC1=CC(C)(C)N=C(Nc2nc(C)c3cc(C)cc(C)c3n2)N1 do in these assays?
Tgondii IFNg: -99.0*

Results for C[C@@H]1CN([C@H](C)CO)S(=O)(=O)c2ccc(C#CCC3CCCC3)cc2O[C@@H]1CN(C)C(=O)c1cnccn1 ?
Tgondii IFNg: -69.1

How did CCOc1ccc(-c2nc(CN(C)S(=O)(=O)c3ccc(C)cc3C)c(C)o2)cc1 do in these assays?
Tgondii IFNg: -40.2

How did CCOc1ccc(NC(=O)Cn2ncc3c(N(CC)CC)ncnc32)cc1 do in these assays?
Tgondii IFNg: 75.0

Results for CCOc1ccc(Cc2nccc3cc(OCC)c(OCC)cc23)cc1OCC ?
Tgondii IFNg: -83.0*

How did Cn1c(-c2ccccc2)cnc1SCC(=O)Nc1ccc(Cl)cc1 do in these assays?
Tgondii IFNg: 6.8

Results for CS(=O)(=O)N(Cc1nc(-c2cccs2)no1)Cc1ccccc1F ?
Tgondii IFNg: 1.3

Results for CCn1c(C2CCCN(C(=O)c3cc(C)c(C)n(C)c3=O)C2)nn(C)c1=O (stereo not given) ?
Tgondii IFNg: 58.1

How did CN(C)Cc1cn2c(n1)CN(S(=O)(=O)c1cn(C)cn1)CC2 do in these assays?
Tgondii IFNg: 0.3

Results for COc1ccc(-c2ccccc2C(N)=O)cc1Cl ?
Tgondii IFNg: 7.4

Results for c1cncc(CN(CCN2CCOCC2)Cc2cccn2C2CCCCC2)c1 ?
Tgondii IFNg: -1.8

Results for Cc1ccc(CNC(=O)N2CCC3(CC2)Nc2cc(F)ccc2-n2cccc23)cc1 ?
Tgondii IFNg: inactive

Results for CCn1c(C2CCCNC2)nn(CCc2cccc3ccccc23)c1=O (stereo not given) ?
Tgondii IFNg: 10.6

How did COc1ccc(CN(C)C(=O)[C@H]2C[C@@H]3C=C[C@H]2C3)c2cccnc12 do in these assays?
Tgondii IFNg: -34.0

How did CC(C)CC(=O)Nc1n[nH]c2c1CN(C(=O)C1CCN(C)CC1)C2(C)C do in these assays?
Tgondii IFNg: -76.1*

What do the screens show for `O=C(NCCc1csc(-c2ccccc2)n1)c1cccs1`?
Tgondii IFNg: 246.3

How did O=C(c1ccc(Cn2cnnn2)cc1)N1CCCC(c2ccn[nH]2)C1 (stereo not given) do in these assays?
Tgondii IFNg: -21.4

How did CCS(=O)(=O)c1ccccc1C(=O)O do in these assays?
Tgondii IFNg: 52.9

How did Cc1noc(C)c1NC(=O)Nc1ccc2c(c1)C(=O)N([C@H](C)CO)C[C@H](C)[C@H](CN(C)S(=O)(=O)c1cccs1)OCCCC[C@@H](C)O2 do in these assays?
Tgondii IFNg: 43.5

What do the screens show for `COCC1CC2OCCN(C(=O)NCc3cccnc3)C2C1` (stereo not given)?
Tgondii IFNg: 60.9
